Data: the supplement of paper PMC3334620
Over roughly 33,000 sequences, “E-score (-0.5 to 0.5)” has its median near -0.035; the highest 2% begin near 0.35. What follows is part of a selection rich in the highest values, with near analogues and random picks from the rest.

These sequences were tested against T1, Pdr3 (UniProt P33200) (assay: PBM E-score (8-mer binding enrichment) (E-score (-0.5 to 0.5)); higher = stronger / more preferred TF binding). Conditions: protein concentration: 200 nM; construct: GST-full length.
T1 sequence: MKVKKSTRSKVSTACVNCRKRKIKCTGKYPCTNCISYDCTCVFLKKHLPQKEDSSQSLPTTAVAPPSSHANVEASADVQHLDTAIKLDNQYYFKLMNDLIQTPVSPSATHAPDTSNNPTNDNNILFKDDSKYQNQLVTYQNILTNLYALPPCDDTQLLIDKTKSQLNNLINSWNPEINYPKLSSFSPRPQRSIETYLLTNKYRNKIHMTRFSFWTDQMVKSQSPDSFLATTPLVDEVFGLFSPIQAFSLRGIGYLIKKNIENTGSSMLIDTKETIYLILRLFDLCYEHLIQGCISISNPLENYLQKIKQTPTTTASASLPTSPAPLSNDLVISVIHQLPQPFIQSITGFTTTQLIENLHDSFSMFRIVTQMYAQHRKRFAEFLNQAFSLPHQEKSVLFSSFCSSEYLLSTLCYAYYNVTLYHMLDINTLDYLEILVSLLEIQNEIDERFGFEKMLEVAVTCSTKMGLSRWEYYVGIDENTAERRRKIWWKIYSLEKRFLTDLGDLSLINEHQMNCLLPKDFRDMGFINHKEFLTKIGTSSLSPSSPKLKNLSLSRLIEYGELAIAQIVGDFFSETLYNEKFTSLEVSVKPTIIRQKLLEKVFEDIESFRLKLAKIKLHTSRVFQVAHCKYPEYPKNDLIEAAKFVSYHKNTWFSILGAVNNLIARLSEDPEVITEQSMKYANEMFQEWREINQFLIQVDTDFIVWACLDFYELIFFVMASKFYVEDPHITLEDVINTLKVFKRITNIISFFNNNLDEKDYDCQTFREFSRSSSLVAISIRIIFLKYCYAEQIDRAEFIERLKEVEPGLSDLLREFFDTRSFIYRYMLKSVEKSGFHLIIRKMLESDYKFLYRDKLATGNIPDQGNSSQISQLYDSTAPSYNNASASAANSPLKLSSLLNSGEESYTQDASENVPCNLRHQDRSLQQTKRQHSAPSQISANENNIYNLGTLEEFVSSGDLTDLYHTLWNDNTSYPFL
Procedure: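 Universal 'all 10-mer' protein binding microarrays (Agilent AMADID 015681) probed with GST-tagged S. cerevisiae TFs (full-length or DBD) made by in vitro transcription/translation (PURExpress), about 100-200 nM. Bound TF was detected with fluorescent anti-GST. Each ungapped 8-mer (which stands for itself and its reverse complement) is scored by the PBM enrichment score (E-score), a modified Wilcoxon-Mann-Whitney statistic from -0.5 to +0.5, computed with the Universal PBM Analysis Suite. Scale: above 0.35 generally sequence-specific binding.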

Sequence | PBM E-score
GACCGGAA | 0.401
CCGGGATA | 0.388
GGTCCGTA | 0.293
CAGATCCG | 0.314
AAGGAACC | 0.217
AGAGGAAC | -0.066
CGCGCGCC | 0.241
AGCACGAG | 0.0609
AATCCCCG | 0.296
CACTCCGG | 0.351
TGCGGACA | 0.237
AGATTCAG | -0.0749
GCGACGCA | -0.126
ACGCGGGC | 0.17
ACGCGGCC | 0.0489
GCTACTGA | 0.00622
AAATATAT | 0.19
CCTTTCCG | 0.387
TGGAACCA | 0.188
ATAACTGA | 0.00191
CGTTTTAG | -0.195
CGGAAGTC | 0.421
CGGATCAG | 0.334
ACTTTCGA | -0.0188
ACGGAGCG | 0.337

Sequence | PBM E-score
GAGTTGGC | 0.115
GGGCATTA | -0.0343
AGTTTCCG | 0.452
ACCCCGGA | 0.352
AAACGGGA | 0.352
CGGGATCA | 0.344
CGTCCGGA | 0.433
TACCTAGA | -0.195
CCGGGTCC | 0.365
ATGGAATA | 0.205
GCGGACCC | 0.336
ACGGAACA | 0.477
CTGGAAAA | 0.144
AACCGGAT | 0.316
CCACATTC | 0.0586
AAGCGATC | 0.0113
ATCCCGTG | 0.396
ACCCGGGC | 0.424
AGCGGAGA | 0.232
ATCACCCA | -0.0491
CTTCCAAA | -0.155
CTCGCTGC | 0.00281
ATAGTTAA | -0.038
AGGAGCGA | -0.199
CAGGTGCA | 0.0121

Sequence | PBM E-score
TCCGGTAA | 0.307
CTCGCGAC | 0.0674
CCCGCCCC | 0.357
AAACGGAT | 0.377
GGGGAATA | 0.121
GGATCGAA | 0.133
ATTTGCAG | -0.0031
GCGTAGTA | -0.095
AGATCCCT | -0.142
AAAGTTGA | -0.0975
CTGGATCC | 0.285
AATCCGCG | 0.388
CACTGGTC | -0.078
ATCCCCGG | 0.386
CTTACCAA | -0.108
AAGCTATT | -0.112
AGCGAGCA | -0.189
AAGGAACG | 0.00917
CTGAACTC | -0.215
ACCGCCCC | 0.148
AACCCGGC | 0.289
ACTCCGCA | 0.154
CCGGAAAG | 0.414
CAAGGCGA | -0.174
ATTTCCTG | 0.0852

Sequence | PBM E-score
AGCGGGAA | 0.232
CTTTCCGC | 0.384
ATATACCC | 0.102
CTTTTAAA | -0.00725
ATCTCTTA | -0.0707
ATTTCCGG | 0.456
CCCGCATC | 0.0416
CTGAAGCA | -0.199
GCGCCCCC | -0.146
CATGTGCG | 0.0377
AAATACGG | 0.0148
CGGGACCA | 0.264
CTCCCGGA | 0.386
ACGGGACA | 0.311
GGAAGATA | 0.234
AAGCGGAT | 0.309
CACCGGAG | 0.253
AGATCCGC | 0.351
ATGTCGGC | -0.0499
CCCGGAGG | 0.165
GCCGGAGC | 0.236
ACAGTGGT | -0.156
CGGCATTA | 0.357
AGGGAACA | -0.0421
AGGAAGCG | 0.0228

Sequence | PBM E-score
TCCACGCA | -0.174
ACACAGGG | 0.0204
AGGCAGGG | -0.153
CGTGATTA | 0.0343
AGAAAGTG | -0.177
TATCGCGA | 0.258
GGCTAAAC | -0.135
GCTTGGTA | -0.168
GTTCCCCA | -0.173
CCGGGAAC | 0.362
AGCGGACA | 0.154
AGATCGGA | 0.394
GACCGGGA | 0.304
GCTGTACC | -0.00444
GTTTCTCA | -0.134
GCAAGATA | -0.00203
CGGCGCGC | 0.245
AGACCGGA | 0.254
GCGGAGTA | 0.245
AGCGGCAC | 0.118
CGGGCGTA | 0.0837
CCCATGGA | -0.0126
ATCCTGGG | -0.104
GCTTTAGA | -0.238
ACGGATTA | 0.217

Sequence | PBM E-score
CGGGGACG | 0.124
TGCGATAA | 0.0592
GTGCGGCA | 0.0901
AATCGGAG | 0.276
GCTTTCAC | -0.107
CCGAGCAC | 0.122
CCGGTTCG | 0.217
ATCTTCCA | -0.196
GGCTCGGA | 0.338
TAACGGAA | 0.453
CACCCGCA | 0.115
CCCGGGAA | 0.443
CTCCGTTA | 0.216
CGAGGTAA | 0.0804
AAGCCGCC | 0.0806
CTGGAAGA | -0.108
ATCGCCGG | 0.373
GGGCGTCA | 0.0172
AAATTCCC | 0.144
CAGGCGTA | -0.145
ACCCGTAT | 0.0405
CTGAGAAA | -0.236
ACCCGGAA | 0.456
CAGGATCC | 0.0521
CAGTGCTC | -0.213

Sequence | PBM E-score
CCGGATAC | 0.351
GGGCGGGA | 0.35
GAGCGGTA | 0.0552
CCTTGTGA | -0.0319
ACGTCTTG | -0.178
CGGAAGGC | 0.369
CGCCGGCC | 0.32
ATGTCTCA | -0.0576
CGGCGGTC | 0.145
CCGAGAAG | 0.183
ACTCGGAT | 0.256
ACGGATCT | 0.271
ATGTCGTA | -0.238
CTTTCCAA | -0.0271
CGGAACAG | 0.466
ACTGGAAC | 0.0779
ACTAGTAC | -0.105
ACGTTTTA | -0.16
ATGCGCGA | 0.0846
AGGAACCG | 0.123
AACACGGC | 0.154
CATTCCAC | 0.0732
CCGGCTTC | 0.322
CGGTTGGC | 0.161
